# What was measured:
# Settings in all cases: concentration: 1 μM, replicates: in singlicate; n = 1
# LOK = test system: T1, LOK
# T1 construct: gene STK10
# LRRK2 = test system: LRRK2
# LTK = test system: LTK
# LYN = test system: LYN
# LZK = test system: T2, LZK
# T2 construct: gene MAP3K13
# MAK = test system: MAK
# MAP3K15 = test system: MAP3K15
# MAP3K1 = test system: MAP3K1
# MAP3K2 = test system: MAP3K2
# MAP3K3 = test system: MAP3K3
# MAP3K4 = test system: MAP3K4
# MAP4K2 = test system: MAP4K2
# MAP4K3 = test system: MAP4K3
# MAP4K4 = test system: MAP4K4
# MAP4K5 = test system: MAP4K5
# MAPKAPK2 = test system: MAPKAPK2
# MAPKAPK5 = test system: MAPKAPK5
# MARK1 = test system: MARK1
# MARK2 = test system: MARK2
# MARK3 = test system: MARK3
# 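Also: KINOMEscan kinase panel screen.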
SMILES,%Inh (LOK),%Inh (LRRK2),%Inh (LTK),%Inh (LYN),%Inh (LZK),%Inh (MAK),%Inh (MAP3K15),%Inh (MAP3K1),%Inh (MAP3K2),%Inh (MAP3K3),%Inh (MAP3K4),%Inh (MAP4K2),%Inh (MAP4K3),%Inh (MAP4K4),%Inh (MAP4K5),%Inh (MAPKAPK2),%Inh (MAPKAPK5),%Inh (MARK1),%Inh (MARK2),%Inh (MARK3)
COc1cccc(C2=C(Nc3cccc(C(=O)O)c3)C(=O)NC2=O)c1 [SB-390770],22%,27%,32%,0%,0%,33%,1%,25%,0%,3%,20%,0%,11%,12%,15%,6%,0%,15%,0%,0%
OCCCNc1nccc(-c2c(-c3cccc(C(F)(F)F)c3)nn3cc(C(F)(F)F)ccc23)n1 [GW630813],0%,0%,4%,0%,43%,16%,0%,0%,0%,0%,4%,0%,0%,6%,2%,7%,0%,0%,0%,0%
COc1cccc(C2=C(N(C)c3ccccc3)C(=O)NC2=O)c1 [SB-334865],0%,0%,0%,0%,32%,24%,0%,1%,4%,0%,12%,0%,0%,0%,0%,17%,0%,0%,0%,0%
CCCNC(=O)Nc1ccc(Oc2ncnc3ccn(C)c23)cc1,47%,0%,4%,30%,22%,0%,0%,31%,15%,0%,6%,7%,0%,0%,0%,7%,0%,6%,6%,0%
Nc1ncnc2c1ncn2-c1cccc(F)c1 [SKF-97560],0%,31%,0%,0%,13%,0%,0%,16%,3%,5%,16%,38%,0%,0%,0%,0%,39%,0%,0%,0%
Cc1c(Cn2c(C)nn3c(=O)cc(N4CCO[C@H](C)C4)nc23)cccc1C(F)(F)F [GSK2373690],0%,31%,0%,0%,0%,0%,26%,7%,2%,0%,43%,0%,0%,3%,0%,23%,0%,0%,0%,0%
Nc1ncnc2c1ncn2-c1cccc2ccccc12 [SKF-97184],3%,4%,0%,15%,34%,30%,9%,5%,18%,0%,2%,0%,0%,0%,0%,0%,0%,23%,0%,52%
CCc1nc(-c2cccc(C)c2)c(-c2ccncc2)s1,0%,0%,0%,12%,0%,0%,0%,0%,0%,0%,0%,0%,0%,17%,0%,0%,0%,0%,11%,0%
CCC(=O)c1c(-c2ccccc2)c2cc(Cl)ccc2c(=O)n1Cc1cc(S(C)(=O)=O)n(CC(F)F)n1,0%,0%,0%,0%,0%,14%,2%,0%,0%,0%,9%,0%,0%,0%,0%,0%,5%,0%,1%,0%
CCC(=O)c1c(-c2ccccc2)c2cc(Cl)ccc2c(=O)n1Cc1ccc(C(=O)O)cc1,0%,0%,0%,0%,0%,4%,0%,0%,0%,0%,0%,12%,0%,0%,0%,0%,17%,0%,3%,0%

# Source: article PMC5540273 (PLoS ONE, 2017)
